# Hits are enriched below; roughly 3.1% of the tested compounds scored in any of these assays.
# p53ts 32C tox – p53ts cell cytotoxicity, permissive temperature. H1299-p53A138V at 32C, ATP luminescence viability, 24 h. 130,000 compounds, 0.93% hits. Potency, µM (highest dose often 46.1 µM), without a hit: at the top dose activity change, negative = cytotoxicity, actives largely listed as cytotoxic. AID 924;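 note: 0% = DMSO and -100% = full killing by reference compound; nearly all actives have a fitted effect of over 55% in size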
#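 Cells: H1299 p53ts (A138V), 600/well, pre-incubated 16–30 h at 37C. Cpd up to 46 uM, 24 h, 32C. Readout: ATPlite luminescence, 20 min RT. Normalization: DMSO vs tamoxifen 100 uM. AC50 by Hill equation.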
# Peg3 imprint – induces erasure of genomic imprints in mouse ES cells; mouse ES Peg3-LacZ reporter, beta-gal luminescence, 40 h; Potency, µM (highest dose often 60.7 µM), without a hit: at the top dose activity change, positive = activation, hits mostly activators; 110,000 compounds, 0.02% hits; AID 1948
#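 Readout: BetaGlo luminescence (5 min, room temp) for LacZ from the normally silent maternal Peg3 allele in female Peg3LacZ-Neo ES cells. Cells 300/well, 40 h, 37C, 5% CO2. Data normalized per plate to negative controls.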
# IkB sig inh – inhibitors of IkB signaling in ABC-DLBCL cells; Potency, µM (top dose mostly 57.1 µM), inactives show top-dose IkBa stabilization activation; AID 445; ABC-DLBCL IkBa-CBG/CBR dual luciferase ratio, 4 h; response scale: scaled: untreated 0%, proteasome inhibitor 100%; 110,000 compounds, 0.04% hits; active = well fitted curve in the direction sought with a large enough effect in the signal ratio, not every such curve was filed as active; inconclusive = small, poorly fitted or top-dose-only effect, or a change in a side signal; the % refers to the signal ratio;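 note: the direction sought is a rising ratio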
#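 Luminescence ratio of IκBα-fused green versus native red beetle luciferase in OCI-Ly3 cells, 4 h post-doxycycline with compound; red signal alone, scaled from basal (0%) to zero light (-100%), flagged nonspecific or cytotoxic effects.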
# p53ts 39C tox – p53ts cell cytotoxicity, nonpermissive temperature; H1299-p53A138V viability at 39C, ATP luminescence, 24 h; Potency, µM (doses to about 46.1 µM), without a hit: top-dose activity change, negative = cell killing, hits mostly cytotoxic; 130,000 compounds, 1.5% hits; note: % is set by controls: 0 for no effect and ±100 for the full control effect; nearly all actives have a fitted effect of over 55% in size
# TSHR ag – activates the human thyroid stimulating hormone receptor | HEK293-CNG-TSHR cells (CNG channel as cAMP sensor), membrane potential dye, cAMP | Potency, µM (titrated, usually from 57.1 µM), for inactives: at the top dose activation, most hits filed as activators | 73,000 compounds, 0.48% hits | AID 926 | P16473; active = well fitted activation curve with a large enough effect in the main read-out, with a control signal flat, not every such curve was filed as active; inconclusive = small, poorly fitted or top-dose-only effect, or a change in a side signal; inactive = no such curve, though single readings can be large or run the other way; % of control where 0% means no effect;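 note: the control signal comes from parental cells without the receptor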
# Target sequence (P16473 whole entry, looked up): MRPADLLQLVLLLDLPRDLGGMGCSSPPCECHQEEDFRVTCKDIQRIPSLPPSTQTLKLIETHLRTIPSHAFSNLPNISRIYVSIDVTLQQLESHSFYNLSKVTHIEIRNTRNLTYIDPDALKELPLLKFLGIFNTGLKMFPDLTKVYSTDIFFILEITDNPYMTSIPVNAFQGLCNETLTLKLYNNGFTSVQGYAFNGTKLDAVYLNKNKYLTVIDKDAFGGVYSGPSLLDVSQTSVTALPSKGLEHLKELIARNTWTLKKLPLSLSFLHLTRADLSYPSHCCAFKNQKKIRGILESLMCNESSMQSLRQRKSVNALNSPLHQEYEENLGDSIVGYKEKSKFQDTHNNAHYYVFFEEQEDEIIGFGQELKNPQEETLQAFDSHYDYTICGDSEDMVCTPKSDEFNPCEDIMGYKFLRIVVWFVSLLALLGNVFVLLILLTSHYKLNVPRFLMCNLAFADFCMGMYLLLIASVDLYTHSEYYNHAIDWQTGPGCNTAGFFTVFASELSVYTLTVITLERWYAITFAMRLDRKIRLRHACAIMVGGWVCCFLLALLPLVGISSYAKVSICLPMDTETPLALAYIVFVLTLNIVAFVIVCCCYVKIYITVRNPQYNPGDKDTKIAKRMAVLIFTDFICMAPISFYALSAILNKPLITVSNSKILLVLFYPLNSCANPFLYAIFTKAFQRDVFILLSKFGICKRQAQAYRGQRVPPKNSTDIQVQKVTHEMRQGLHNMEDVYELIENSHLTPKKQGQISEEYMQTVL
#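 cAMP rise detected as CNG-channel membrane depolarization by fluorescent dye (emission 590 nm), 30 min after compound, following 60 min dye loading containing 100 uM RO 20-1724 at room temperature. Cells: TSHR/CNG HEK 293, with parental CNG HEK 293 as control.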
# HEK293 cAMP ctrl – parental HEK293 cAMP activation (counter-screen) | parental HEK293 CNG cAMP sensor, membrane potential fluorescence | Potency, µM (top dose mostly 57.1 µM), without a hit: at the highest dose activation, most hits filed as activators | 73,000 compounds, 2.5% hits; note: % of control where 0% means no effect; nearly all actives have a fitted effect of over 55% in size
#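 Parental HEK 293 cells stably expressing a cAMP-gated CNG channel were loaded with membrane potential dye containing 100 uM RO 20-1724 for 60 min. Compound added for 30 min; depolarization read as fluorescence intensity at 590 nm.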
# The depositor's hits bear a star; ? = inconclusive; / = no result given; [ ] = dose if it differs, or a comment. Unless noted, calls come from the whole dose curve; as a rule, active = well fitted curve in the direction sought with a large enough effect; inconclusive = small, poorly fitted or top-dose-only effect, or another doubt; inactive = no such curve, though single readings can be large; an effect the other way counts as inactive or inconclusive. Potency is the fitted concentration of half-maximal effect.
SMILES,p53ts 32C tox,Peg3 imprint,IkB sig inh,p53ts 39C tox,TSHR ag,HEK293 cAMP ctrl
COc1cc(SC)ccc1C(=O)Nc1ccc2c(c1)OCCO2,10µM*,-73.6%,?,12.6µM*,/,97.3%
CC1CCCCN1CCNC(=O)c1ccc(Cn2c(SCc3ccccc3)nc3cccnc32)cc1 (stereo not drawn),10µM*,-14.2%[10.9 µM],?,10µM*,/,/
CCOC(=O)c1sc2nc(C)cc(C)c2c1N,-12.2%,/,/,-16.8%,19.9%,-5.7%
CCCCCN1C(C(=O)c2ccccc2)=C(OC(=O)CC)c2ccccc2S1(=O)=O,?,-20.9%[10.9 µM],-1.2%,-6.6%,/,/
CCOC(=O)c1ccccc1NC(=O)c1cccs1,1.6%,-6.3%,-3.7%,-6.3%,?,25.1µM*
Cc1ccc(NC(=O)Cn2c(-c3nonc3N)nc3ccccc32)c(Br)c1,-7.1%,-8.9%[10.9 µM],1.0%,-17.9%,/,/
O=C(CCS(=O)(=O)c1nc(-c2ccc3c(c2)OCO3)cc(C(F)(F)F)n1)Nc1ccccc1C(F)(F)F,?,3.6%[10.9 µM],-3.4%,7.94µM*,/,/
O=S(=O)(c1ccccc1)N1CCC[C@@]2(CCN(Cc3ccccc3)C2)C1,-3.4%,/,1.2%[11.4 µM],6.2%,?,?
OCc1cc([C@@H](O)CNCCCCCCOCCCCc2ccccc2)ccc1O,-1.7%,-16.1%,?,12.6µM*,?,?
Cc1ccccc1OCCCn1c(CCNC(=O)C2CCCCC2)nc2ccccc21,-11.5%,-9.2%[10.9 µM],?,15.8µM*,/,/
COc1ccc(Oc2ncc3ncc(=O)n(Cc4cccc(OC)c4)c3n2)cc1,14.1%,/,4.7%[11.4 µM],1.6%,?,?
Cc1ccc(-n2ncc3c(NC4CCCC4)ncnc32)cc1,12.6µM*,-20.5%[10.9 µM],5.7%,?,/,/
Cc1ccc(NC(=O)C(=O)NCCCN2CCOCC2)cc1C,-4.9%,-5.6%[10.9 µM],0.3%,11.3%,/,/
CCc1ccc(OCc2nc(-c3ccccn3)no2)c(Br)c1,15.8µM*,-77.2%,8.8%,10µM*,23.0%,12.4%
COCCn1c(SCc2ccc(C(=O)OC)o2)nc2cc(Cl)ccc2c1=O,0.7%,-11.0%,?,-20.2%,?,20µM*
CCOC(=O)c1c(-c2ccc(C)o2)csc1NC(=O)CN1CCN(CC)CC1,-7.4%,-35.4%,2.7%,-9.7%,1.6%,21.5%
O=C1C2C3CCCC3=C3CCCC3C2C(=O)N1c1cccc(Cl)c1 (stereo not drawn),12.6%,-12.1%,0.7%,-2.3%,?,?
c1c2c(cc3sc(N4CCOCC4)nc13)OCCO2,3.16µM*,-86.2%,?,5.01µM*,28.9%,-3.5%
CC(=O)N1c2nc(C(C)C)nn2C2(CCCCC2)[C@@H]2CCCC[C@@H]21,2.4%,9.2%[10.9 µM],1.1%,0.1%,/,/
COc1ccc(OCC(=O)Nc2cccc(-c3nc4ccccc4o3)c2)cc1,-14.1%,-61.8%,2.2%,-19.3%,?,?
Cn1c(C(=O)NCc2cccnc2)cc2sc(Cl)cc21,-1.3%,/,/,-3.1%,?,25.1µM*
COCCCNc1ncnc2c1cnn2-c1ccc(F)cc1,?,-15.1%[10.9 µM],-2.2%,10µM*,/,/
COC(=O)c1cccc(C23CC4(C2)[C@H](CN(CC2CCCCC2)[C@@H]4c2ccccc2)C3c2ccc(Cl)nc2)c1 (stereo partly drawn),20.6%,-12.4%,/,0.9%,/,/
CCCN1CCN(CCCNC(=O)c2cc3c(s2)-c2c(C)cccc2OC3)CC1,?,-18.2%[10.9 µM],?,10µM*,/,/
CCC(C(=O)NC1CCCCC1)n1c(SCc2cccc(F)c2)nc2ccncc21 (stereo not drawn),-9.5%,-4.3%[10.9 µM],?,-15.7%,/,/
SMILES,p53ts 32C tox,Peg3 imprint,IkB sig inh,p53ts 39C tox,TSHR ag,HEK293 cAMP ctrl
CC(=O)N1CCc2cc(Br)cc(S(=O)(=O)NCCc3ccc(Cl)cc3)c21,2.3%,-9.6%[10.9 µM],?,?,/,/
CCC(c1nnnn1C1CCCC1)N1CCN(c2ccccc2F)CC1 (stereo not drawn),6.5%,-10.2%,1.1%,-1.2%,?,?
Cc1ccc(-c2cn3cccnc3n2)cc1NC(=O)Nc1ccc(F)cc1,-10.2%,4.4%[10.9 µM],0.3%,32.5%,/,/
CCn1c(=S)sc2c(=O)n(-c3ccccc3)c(SCC(=O)NCc3ccco3)nc21,12.7%,8.6%,?,2.7%,?,20µM*
CC(C)CC(c1nnnn1C(C)(C)C)N1CCN(C2CCCC2)CC1 (stereo not drawn),-4.0%,/,6.4%,2.1%,?,12.6µM*
CN(C)/C=C1/Sc2ccccc2C1=O,-2.0%,/,/,6.4%,1.8%,24.2%
Cc1cccc(Cn2ccn(Cc3ccc(Cl)cc3)c(=O)c2=O)c1,?,8.4%[10.9 µM],?,31.6µM*,/,/
Cc1cccc(N2CCN(C(=O)c3ccc(CS(=O)(=O)c4ccccc4C)o3)CC2C)c1 (stereo not drawn),-29.5%,-27.7%,?,-19.0%,?,25.1µM*
CCCn1c(-c2ccc(F)cc2)nc2c(NCC(C)(C)CN(C)C)nc(C)nc21,1.2%,1.3%,/,-4.7%,?,25.1µM*
Cc1cc(Cl)nc(NC(=O)CSc2ccc(Cl)cc2)n1,-9.7%[9.22 µM],-15.4%[10.9 µM],1.2%[11.4 µM],-2.8%[9.22 µM],3.4%[11.4 µM],27.5%[11.4 µM]
CCCCN(CC)C(=O)c1cc2c(=O)n3ccccc3nc2n1C,13.1%,14.4%[10.9 µM],0.7%,-4.4%,/,/
COC(=O)Cc1c(C)c2cc3c(c(C)c2oc1=O)OCN(CCc1ccc(OC)cc1)C3,-6.9%,-13.4%[10.9 µM],-0.1%,-1.4%,/,/
Nc1ccc2nc(-c3ccc(O)cc3)sc2c1,0.631µM*,-79.1%[10.9 µM],?,0.631µM*,/,/
Cc1ccc2cc(/C=N/Nc3nc4ccccc4[nH]3)c(Cl)nc2c1,/,/,/,3.55µM*,/,/
